# From PubChem BioAssay
# ST2 IL33 inh = blocks human ST2 binding to IL-33. inhibition, % for hits at 17 µM. AlphaLISA ST2-Fc/biotin-IL-33 interaction, 1 h. AID 1259354. hit rate 2.3% among 78,000; in the data active = inhibition above about 30%
# Target sequence (Q01638 whole entry, looked up): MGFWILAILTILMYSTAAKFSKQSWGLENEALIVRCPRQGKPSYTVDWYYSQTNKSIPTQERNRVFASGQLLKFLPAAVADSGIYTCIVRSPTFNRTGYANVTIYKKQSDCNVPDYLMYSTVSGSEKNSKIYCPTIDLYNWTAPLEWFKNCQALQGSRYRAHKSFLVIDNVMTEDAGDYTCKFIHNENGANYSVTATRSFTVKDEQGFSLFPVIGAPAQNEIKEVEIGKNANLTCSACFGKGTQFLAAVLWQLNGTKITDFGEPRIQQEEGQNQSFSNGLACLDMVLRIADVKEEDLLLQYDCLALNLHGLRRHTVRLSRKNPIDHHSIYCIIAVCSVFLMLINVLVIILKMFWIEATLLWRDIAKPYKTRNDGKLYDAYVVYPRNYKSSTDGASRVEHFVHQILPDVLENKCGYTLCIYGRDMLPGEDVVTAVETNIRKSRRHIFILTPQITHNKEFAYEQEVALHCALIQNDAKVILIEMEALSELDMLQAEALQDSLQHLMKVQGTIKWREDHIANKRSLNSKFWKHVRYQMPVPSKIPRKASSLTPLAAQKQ
# The depositor's hits bear a star; i = inactive. Many of the other results were omitted from the sample, so hits are more common in it than they were.
SMILES,ST2 IL33 inh
O=C1C=CC(=NS(=O)(=O)c2ccc(Cl)cc2)c2ccccc21,60%*
O=C(Nc1nnc(C2CC2)o1)c1ccc(S(=O)(=O)N2CCOCC2)cc1,i
CC(C)N(CC1CC1)C(=O)C[C@@H]1C[C@@H]2C=C[C@H]1C2,i
O=C(NCc1ccco1)c1cccn2c(=O)c3cc4ccccc4cc3nc12,i
CCc1ccc(NC(=O)CN2C(=O)CC(c3ccccc3)=Nc3ccccc32)cc1,i
CCN(C(=O)Cc1c(C(=O)O)[nH]c2ccc(Cl)cc12)c1cccc(Cl)c1,i
CCN(CC)c1ccc(C=Nc2cc(Cl)ccc2O)c(O)c1,i
COc1ccc(C(=O)N[C@@H]2CN(C(=O)NC3CCCCC3)CCC[C@H]2O)cc1,82%*
CC(C)Oc1ccc(-c2nc3s/c(=C\c4cccs4)c(=O)n3n2)cc1,i
COc1ccc(-c2nccn2CCc2ccccn2)c(OC)c1,i
COc1ccc(-c2nnc(/C=C/c3ccccc3)o2)cc1,i
Cc1c(C(=O)Nc2ccccc2[N+](=O)[O-])csc1-c1ccccc1,35%*
CN(Cc1cc(C(C)(C)C)n[nH]1)C(=O)CCNC(=O)c1ccc(F)cc1,i
Cc1ccc(-c2csc(/C(C#N)=C/c3ccco3)n2)cc1,63%*
O=C(CCS(=O)(=O)c1cccc2cccnc12)Nc1ccc(F)cc1,i
COc1cc(OC)c(C=C2C(=O)OC3(CCCCC3)OC2=O)cc1Br,i
CC(=O)N1N=C(c2ccccc2)OC12CCCCC2,i
Cc1cc(C)c2c(CC(=O)N3CCCC4(CNC(=O)O4)C3)coc2c1C (stereo not given),i
Cc1cccc(C)c1N=C1C(=O)Nc2ccc(Br)cc21,i
COc1ccc2oc(=Nc3ccccc3F)c(C(=O)NC(C)=O)cc2c1,i
Cc1ccc(CN2CCN(Cc3cnc(-c4ccccc4C)nc3)CC2CCO)o1 (stereo not given),i
O=C(O)CCC(=O)N1N=C(c2ccc(Br)cc2)CC1c1ccccc1F (stereo not given),i
Cc1cc(NC(=O)c2noc3c2CC(C)CC3)no1 (stereo not given),i
Cc1cc(C)c(S(=O)(=O)NCc2ccc(C(=O)O)cc2)c(C)c1,i
COc1ccc2oc(=Nc3ccc(-c4ccccc4)cc3)c(C(N)=O)cc2c1,i
SMILES,ST2 IL33 inh
Cc1c(NC(=O)CC(C)C)cccc1-c1nc2ccccc2s1,i
CSc1nc(C(=O)N(C)CC2CCN(CCc3cccc(F)c3)CC2)cs1,i
O=C(COc1cccc2cccnc12)Nc1ccc(Oc2ccccc2)cc1,i
Cc1ccc(C2CC(C(F)(F)F)n3nc(C(=O)NCc4ccco4)c(Cl)c3N2)cc1 (stereo not given),i
COc1ccc(C2CC(c3ccccc3)=NN2S(=O)(=O)c2ccccc2)cc1 (stereo not given),i
COc1cc(/C=C2/SC(N3CCC(C)CC3)=NC2=O)cc(OC)c1OC,i
CCOc1ccc(OCC(=O)Nc2c(C(=O)Nc3ccccc3F)oc3ccccc23)cc1,i
Cc1cc2ccccc2n1CCNC(=O)C1c2ccccc2Oc2ccccc21,i
CC1=C(C(=O)OC2CCCCC2)C(c2cccc(Br)c2)n2ncnc2N1 (stereo not given),i
O=C(CN1C(=O)/C(=C/c2ccccc2F)Sc2ccccc21)NC1CCCC1,i
CCOc1ccc(C(=O)Nc2c(C)cc(Br)cc2C)cc1[N+](=O)[O-],i
Cc1ccccc1-c1nc(CSCC(=O)N2CCc3ccccc3C2)c(C)o1,i
CC(C)C(=O)Nc1cc2c(cc1C(=O)c1ccccc1Cl)OCCO2,i
NC(=O)c1ccc(NS(=O)(=O)c2cccs2)cc1,i
Fc1ccc(-c2cc(C(F)(F)F)nc(-n3ccnc3)n2)cc1,i
COc1cc(C2Nc3ccccc3NC3=C2C(=O)CC(c2ccccc2)C3)ccc1OC(C)=O (stereo not given),i
N#C/C(=C\c1cccc([N+](=O)[O-])c1)c1nc(-c2ccc3c(c2)OCO3)cs1,i
CCOc1ccc(CN2CCc3ccccc3C2)cc1,i
COc1cccc(OCCCCN2CCCCCC2)c1,i
C=CCOc1ccc(/C=C2/SC(N3CCOCC3)=NC2=O)cc1,i
CC1=NN(c2ccccc2)C(=O)C1C(c1cccc(Cl)c1)C(C#N)C#N (stereo not given),62%*
O=C(Nc1nc2ccc3ccccc3c2s1)c1ccc2c(c1)OCCO2,i
COc1ccc(C(=O)Nc2nc(-c3cc4ccccc4oc3=O)cs2)cc1OC,38%*
O=C(CN1C(=O)S/C(=C\c2ccccc2OCc2cccc(F)c2)C1=O)N1CCOCC1,30%*
COc1ccc(C(=O)N2CCCC(CCC(=O)Nc3ccc(F)cc3C)C2)o1 (stereo not given),i
SMILES,ST2 IL33 inh
COc1coc(C(=O)NCc2cccnc2Oc2ccccc2F)cc1=O,i
CCOC(=O)CC1=C(C(=O)OCC)C(c2ccc(C)o2)C(C#N)=C(N)O1 (stereo not given),i
Cc1cc(NC(=O)CN2C[C@@H]3C4CCC(CC4)[C@@H]3C2)no1,i
CCN1C(=O)N(CCc2ccccc2)C2(CCN(CCc3ccccc3)CC2)C1=O,33%*
COc1ccccc1NC1=CC(=NS(=O)(=O)c2ccccc2)c2ccccc2C1=O,95%*
O=C(CSc1nnc(COc2ccc3c(c2)CCCC3)o1)Nc1nc(-c2ccccc2)cs1,i
NC(=O)c1cc(C(N)=O)c(C(N)=O)nc1C(N)=O,i
Clc1ccc(-c2cn3ccccc3n2)cc1,i
Cc1cccc(CN2C(=O)c3ccccc3Sc3ccc(C(=O)NCC4CCCO4)cc32)c1 (stereo not given),i
COCCNc1ncnc2c1cnn2-c1ccc(OC)cc1,i
O=C(Nc1ccccn1)C1CCN(S(=O)(=O)c2cccc3cccnc23)CC1,i
COc1ccc(OC)c(S(=O)(=O)N2CCN(c3cc(-c4ccc(F)cc4)ncn3)CC2)c1,i
O=C(NCc1ccccn1)c1cc(NCC2CC2)cc(S(=O)(=O)N2CCCC2)c1,i
CCOc1ccc(NC(=O)C(c2ccccc2)c2ccccc2)cc1,i
COC(=O)C1=C(C)OC(N)=C(C#N)C1c1ccccc1OC(=O)c1ccccc1Cl (stereo not given),i
O=C(O)CCCc1c[nH]c2ccccc12,i
O=C(Nc1ccc2c(c1)OCO2)c1cc(-c2ccccc2O)on1,i
O=C(NCc1ccccc1)c1cnc2ccc(S(=O)(=O)N3CCOCC3)cc2c1Cl,i
Cc1ccccc1C(=O)N1CCN(c2ccc([N+](=O)[O-])c(NC(C)c3ccccc3)c2)CC1 (stereo not given),38%*
Clc1ccc(-c2ncnn2-c2ccccc2Cl)cc1,i
COc1ccc(Cl)cc1/C=C1\C(=O)Nc2ccc(Br)cc21,35%*
CCn1c(-c2ccc(OC)c(F)c2)csc1=Nc1ccccc1,73%*
O=C(CCN1Cc2ccccc2C1=O)NCc1cnn2ccccc12,i
O=[N+]([O-])c1ccc(O)c(C=Nc2ccc3oc(Cc4ccccc4)nc3c2)c1,48%*
COc1ccccc1NC1=CC(=NS(=O)(=O)c2cccs2)c2ccccc2C1=O,90%*
COc1ccc(-n2ccnc2CNC2CC(=O)N(Cc3ccc(F)cc3)C2)cc1 (stereo not given),i
Cc1cc(Br)c2c(c1)=C(c1sc(Nc3ccccc3Cl)nc1O)C(=O)N=2,i
CCOC(=O)C1CCN(S(=O)(=O)c2ccc3c(c2)CCC(=O)N3)CC1,i
Nc1c(Cl)cc(Cl)cc1[N+](=O)[O-],37%*
CN(CC1COCCO1)c1nc(-c2cccnc2)nc2c1cnn2C (stereo not given),34%*
